According to PubChem BioAssay (NCATS):
Records with an inconclusive call do not appear. Activity calls are given as the source filed them. Unless noted, the call rests on the fitted dose curve; in most records, active means well fitted inhibition curve with a large enough effect; inconclusive means small, poorly fitted or top-dose-only effect; inactive means flat fitted curve, though single readings scatter.

Columns and labels:
[1] = AP1 Signaling Pathway (AID 357; active means well fitted curve in either direction with a large enough effect, not every such curve was filed as active;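 further: ME-180 reporter cells stimulated with EGF at its EC50 level; on the % scale 0 is the no-effect control and ±100 the full control effect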)
Method in brief: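 A ratiometric CCF4 readout (405 nm excitation; 460 and 530 nm emission) quantified AP-1-driven beta-lactamase in ME-180 cells after 5 h with compound and EC50 EGF; AC50 values were derived for activators and inhibitors.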

[2] = biological target: Cytochrome P450 1A2 (Homo sapiens) (UniProt P05177); experiment: p450-cyp1a2 (AID 410; calls by dose curve;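 further: -100% = full effect of reference inhibitor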)
Method in brief: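 O-Demethylation of luciferin 6' methyl ether by human CYP1A2 is monitored as luciferase luminescence. Substrate sits at Km (100uM); enzyme is 20nM. Values are scaled to 57 uM furafylline as maximal inhibition.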

[3] = NFAT Signaling Pathway (AID 444; active means well fitted curve in either direction with a large enough effect, not every such curve was filed as active;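 further: carbachol stimulus at about its EC50 of 1 µM final; on the % scale 0 is the no-effect control and ±100 the full control effect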); details: Jurkat NFAT-bla M1, carbachol, beta-lactamase ratio, 5 h; at 17.2 µM (top of the series) unless noted
Method in brief: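 Jurkat cells carrying an NFAT-driven β-lactamase reporter and co-transfected muscarinic M1 receptor were treated with compound plus carbachol (1 uM final, an EC50 level) for 5 h at 37 °C. CCF4 loading followed for 1 h at RT; 460/530 nm ratio gave %activity.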

[4] = Stat Signaling Pathway (AID 446; active means well fitted curve in either direction with a large enough effect, not every such curve was filed as active;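 further: ME-180 cervical cancer cells given 40 pM IL-6 alongside compound; SIE-controlled beta-lactamase reporter measured as 460/530 nm FRET emission ratio; on the % scale 0 is the no-effect control and ±100 the full control effect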)
Method in brief: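 Overnight-plated ME-180 cells bearing a STAT Inducible Element beta-lactamase reporter; 5 h co-exposure to compound and 40 pM IL-6; values normalized to 300 pM IL-6 and 125 nM JAK inhibitor controls.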

[5] = biological target: Mitogen-activated protein kinase 10 (Mus musculus) (UniProt Q61831); experiment: JNK3 AlphaScreen Assay (AID 530; active means well fitted curve in either direction with a large enough effect, not every such curve was filed as active;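 further: kinase came from lysate of stimulated human HepG2 cells; signal reports phosphorylation of biotinylated GST-cJun 1-79 at Ser73 with 10 µM ATP; on the % scale 0 is the no-effect control and ±100 the full control effect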)
Method in brief: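 Phosphorylation of biotinylated GST-cJun(1-79) at Ser73 is measured by AlphaScreen proximity luminescence. Enzyme is JNK3 in HepG2 lysates activated with interleukin-1beta and tumor necrosis factor alpha; ATP is 10 uM final.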

[6] = biological target: 3',5'-cyclic-AMP phosphodiesterase 4B (Homo sapiens) (UniProt Q07343); experiment: qHTS Assay for Inhibitors of PDE-IV (AID 607; active means well fitted activation curve with a large enough effect in the main read-out, with a control signal flat, not every such curve was filed as active; further: % of control where 0% means no effect)
Method in brief: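 Live HEK293 cells with a modified cyclic nucleotide-gated (CNG) channel report intracellular cAMP via membrane-potential dye fluorescence (ex 535/em 590 nm). Endogenous PDE-IV was targeted. Compounds were tested at up to 22.9 uM final; RO 20-1724 100 uM served as control.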

[7] = qHTS Assay for Lipid Storage Modulators (AID 1519; calls by dose curve); details: Drosophila S3 cells, BODIPY lipid droplet/cell ratio, laser cytometry, cells loaded with oleic acid; for activity change, negative = inhibition: at 25.7 µM (top of the series)
Method in brief: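 Cells seeded at 5,000 per well were treated with compounds over a concentration series and loaded with oleic acid (400 uM, as added). Lipid droplet fluorescence (488 nm excitation, 500-530 nm channel) was read by laser-scanning cytometry and normalized to 20 uM Triacsin C.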

[8] = biological target: Ubiquitin carboxyl-terminal hydrolase 1 (Homo sapiens) (UniProt O94782); experiment: Inhibitors of USP1/UAF1: Pilot qHTS (AID 504865);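 further: rhodamine fluorescence freed from ubiquitin-rhodamine substrate followed over time; top concentration of the series differs between compounds; on the % scale 0 is the no-effect control and ±100 the full control effect; nearly all actives have a fitted effect of over 35% in size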
Method in brief: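 USP1/UAF1 complex at 1 nM preincubated 15 min at room temperature with compound, then Ub-Rho substrate added at 150 nM final. Fluorescence (480/540 nm) read kinetically in 50 mM HEPES pH 7.8, 0.5 mM EDTA, 1 mM TCEP, 0.1 mg/ml BSA, 0.01% Tween-20.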

[9] = biological target: Luciferin 4-monooxygenase (Photinus pyralis) (UniProt P08659); experiment: Biochemical firefly luciferase enzyme assay for NPC (AID 624030);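 further: purified P. pyralis luciferase at 10 nM with luciferin and ATP substrate; 0% = DMSO and -100% = full luciferase inhibition by PTC124 control; nearly all actives have a fitted effect of over 70% in size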
Method in brief: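 Counter-screen for direct inhibition of the luciferase enzyme by approved-drug library compounds, run at 10 nM enzyme in 50 mM Tris acetate (final). Luminescence was read within 5 min of enzyme-buffer addition and normalized to PTC124 versus DMSO (0%).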

[10] = qHTS profiling for inhibitors of Plasmodium falciparum proliferation (AID 504749);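 further: 0% = DMSO vehicle and full inhibition = artemisinin control; nearly all actives have a fitted effect of over 60% in size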; details: P. falciparum in erythrocytes, SYBR Green DNA, 72 h, at 12.8 µM (top of the series)
Method in brief: (§1)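 Quantitative HTS: compounds pinned into medium, infected erythrocytes added (0.3% parasitemia, 2.5% hematocrit), 72 h culture at 37 C under 5% CO2. Saponin/Triton lysis with SYBR Green I, overnight RT, then fluorescence read.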

C2A = experiment: as above; details: P. falciparum in erythrocytes, SYBR Green DNA, 72 h; series mostly up to 12.8 µM
Method in brief: as §1

CP217 = experiment: as above; details: P. falciparum in erythrocytes, SYBR Green DNA, 72 h; series mostly up to 12.8 µM
Method in brief: as §1

CP238 = experiment: as above; details: P. falciparum in erythrocytes, SYBR Green DNA, 72 h; series mostly up to 12.8 µM
Method in brief: as §1

CP250 = experiment: as above; details: P. falciparum in erythrocytes, SYBR Green DNA, 72 h; series mostly up to 12.8 µM
Method in brief: as §1

CP256 = experiment: as above; details: P. falciparum in erythrocytes, SYBR Green DNA, 72 h; series mostly up to 12.8 µM
Method in brief: as §1

FAB9 = experiment: as above; details: P. falciparum in erythrocytes, SYBR Green DNA, 72 h; series mostly up to 12.8 µM
Method in brief: as §1

JCK = experiment: as above; details: P. falciparum in erythrocytes, SYBR Green DNA, 72 h; series mostly up to 12.8 µM
Method in brief: as §1

SC27B = experiment: as above; details: P. falciparum in erythrocytes, SYBR Green DNA, 72 h; series mostly up to 12.8 µM
Method in brief: as §1

[11] = biological target: Glucocorticoid receptor (Homo sapiens) (UniProt P04150); experiment: GR-GFP Redistribution (AID 450;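 active means compounds whose dose series gives a full or clear partial fitted curve of increased nuclear translocation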; further: potency means the concentration at half of the fitted maximal effect); details: U2OS GR-GFP nuclear translocation, laser cytometry, 2 h
[12] = biological target: Glucocorticoid receptor (Homo sapiens) (UniProt P04150); experiment: GR-EFC Redistribution (AID 451; calls by dose curve; further: potency means the concentration at half of the fitted maximal effect); details: CHO-K1 GR-EFC translocation, beta-gal luminescence, 2 h
Method in brief: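 CHO-K1 cells stably expressing nuclear-localized β-gal enzyme acceptor and GR fused C-terminally to the enzyme donor fragment; ligand-driven nuclear translocation restores β-gal by complementation. Compounds titrated up to 46 uM final, 2 h at 37 °C; luminescence read.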

[13] = measured here: cell count channel max response
[14] = measured here: lipid channel max response

Luciferin 4-monooxygenase (Photinus pyralis), sequence (P08659 whole entry, looked up): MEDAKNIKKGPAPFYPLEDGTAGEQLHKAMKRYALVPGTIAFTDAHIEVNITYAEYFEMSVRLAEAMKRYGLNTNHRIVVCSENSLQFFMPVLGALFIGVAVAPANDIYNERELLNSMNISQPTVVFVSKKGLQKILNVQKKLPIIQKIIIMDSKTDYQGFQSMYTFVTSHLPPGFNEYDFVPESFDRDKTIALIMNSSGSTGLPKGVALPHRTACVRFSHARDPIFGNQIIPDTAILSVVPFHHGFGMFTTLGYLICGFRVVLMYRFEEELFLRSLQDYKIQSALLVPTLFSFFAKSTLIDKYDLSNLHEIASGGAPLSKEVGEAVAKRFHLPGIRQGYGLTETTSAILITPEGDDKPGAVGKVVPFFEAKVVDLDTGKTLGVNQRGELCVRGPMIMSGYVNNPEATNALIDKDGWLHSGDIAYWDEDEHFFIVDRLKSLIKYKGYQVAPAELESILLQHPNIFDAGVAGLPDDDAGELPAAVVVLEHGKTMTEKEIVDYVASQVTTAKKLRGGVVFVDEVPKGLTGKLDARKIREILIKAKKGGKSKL
3',5'-cyclic-AMP phosphodiesterase 4B (Homo sapiens), sequence (Q07343 whole entry, looked up): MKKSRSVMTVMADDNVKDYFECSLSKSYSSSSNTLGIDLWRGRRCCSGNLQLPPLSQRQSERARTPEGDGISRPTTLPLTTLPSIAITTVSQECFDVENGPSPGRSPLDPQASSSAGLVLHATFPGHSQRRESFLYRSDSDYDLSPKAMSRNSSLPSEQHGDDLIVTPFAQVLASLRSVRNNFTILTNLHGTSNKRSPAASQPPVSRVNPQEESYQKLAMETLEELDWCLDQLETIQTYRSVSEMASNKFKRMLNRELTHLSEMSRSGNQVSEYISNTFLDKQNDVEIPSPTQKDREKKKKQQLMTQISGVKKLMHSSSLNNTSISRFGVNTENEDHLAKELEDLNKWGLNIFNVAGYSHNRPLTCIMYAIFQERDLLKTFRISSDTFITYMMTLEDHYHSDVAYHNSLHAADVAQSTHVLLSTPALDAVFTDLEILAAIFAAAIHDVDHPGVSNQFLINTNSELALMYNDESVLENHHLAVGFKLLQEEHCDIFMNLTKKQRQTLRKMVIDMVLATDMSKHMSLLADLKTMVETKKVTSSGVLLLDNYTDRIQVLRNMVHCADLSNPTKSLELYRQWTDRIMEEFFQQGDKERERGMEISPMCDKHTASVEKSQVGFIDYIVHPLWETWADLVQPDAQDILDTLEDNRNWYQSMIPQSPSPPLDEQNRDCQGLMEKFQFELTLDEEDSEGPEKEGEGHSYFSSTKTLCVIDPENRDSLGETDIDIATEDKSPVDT
Ubiquitin carboxyl-terminal hydrolase 1 (Homo sapiens), sequence (O94782 whole entry, looked up): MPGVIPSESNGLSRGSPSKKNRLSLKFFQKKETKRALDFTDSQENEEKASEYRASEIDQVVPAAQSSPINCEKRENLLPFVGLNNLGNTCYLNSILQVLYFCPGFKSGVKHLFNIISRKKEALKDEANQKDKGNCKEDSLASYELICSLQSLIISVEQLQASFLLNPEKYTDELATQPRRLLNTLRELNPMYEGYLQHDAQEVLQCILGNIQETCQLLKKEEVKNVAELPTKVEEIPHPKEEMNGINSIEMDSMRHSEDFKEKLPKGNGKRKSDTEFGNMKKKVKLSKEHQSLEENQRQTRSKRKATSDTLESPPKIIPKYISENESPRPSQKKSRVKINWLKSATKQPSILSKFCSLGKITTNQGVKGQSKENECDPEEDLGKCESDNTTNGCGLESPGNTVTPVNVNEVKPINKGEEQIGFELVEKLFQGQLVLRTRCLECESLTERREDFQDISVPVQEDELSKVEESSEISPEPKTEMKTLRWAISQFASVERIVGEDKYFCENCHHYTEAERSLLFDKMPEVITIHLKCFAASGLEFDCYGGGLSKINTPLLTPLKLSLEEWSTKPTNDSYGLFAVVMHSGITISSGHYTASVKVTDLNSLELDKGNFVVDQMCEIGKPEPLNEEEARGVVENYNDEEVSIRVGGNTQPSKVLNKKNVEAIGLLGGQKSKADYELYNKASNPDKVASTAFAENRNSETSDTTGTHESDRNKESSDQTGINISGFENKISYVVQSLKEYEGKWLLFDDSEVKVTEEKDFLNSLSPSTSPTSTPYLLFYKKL
Cytochrome P450 1A2 (Homo sapiens), sequence (P05177 whole entry, looked up): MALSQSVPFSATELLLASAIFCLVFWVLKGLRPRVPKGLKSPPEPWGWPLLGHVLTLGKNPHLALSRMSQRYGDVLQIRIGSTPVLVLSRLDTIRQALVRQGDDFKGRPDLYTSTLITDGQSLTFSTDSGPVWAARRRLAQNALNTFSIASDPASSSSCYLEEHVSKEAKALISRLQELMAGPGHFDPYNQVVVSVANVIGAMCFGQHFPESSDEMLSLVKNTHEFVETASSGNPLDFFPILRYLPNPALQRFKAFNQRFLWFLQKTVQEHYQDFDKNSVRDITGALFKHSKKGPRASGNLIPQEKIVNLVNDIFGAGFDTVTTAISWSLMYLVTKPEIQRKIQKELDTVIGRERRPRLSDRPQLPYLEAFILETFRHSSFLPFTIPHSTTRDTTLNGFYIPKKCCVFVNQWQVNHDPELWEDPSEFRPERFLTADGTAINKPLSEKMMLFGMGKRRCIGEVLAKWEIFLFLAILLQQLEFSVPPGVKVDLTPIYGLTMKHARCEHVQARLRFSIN
Glucocorticoid receptor (Homo sapiens), sequence (P04150 whole entry, looked up, the tested form may be a part): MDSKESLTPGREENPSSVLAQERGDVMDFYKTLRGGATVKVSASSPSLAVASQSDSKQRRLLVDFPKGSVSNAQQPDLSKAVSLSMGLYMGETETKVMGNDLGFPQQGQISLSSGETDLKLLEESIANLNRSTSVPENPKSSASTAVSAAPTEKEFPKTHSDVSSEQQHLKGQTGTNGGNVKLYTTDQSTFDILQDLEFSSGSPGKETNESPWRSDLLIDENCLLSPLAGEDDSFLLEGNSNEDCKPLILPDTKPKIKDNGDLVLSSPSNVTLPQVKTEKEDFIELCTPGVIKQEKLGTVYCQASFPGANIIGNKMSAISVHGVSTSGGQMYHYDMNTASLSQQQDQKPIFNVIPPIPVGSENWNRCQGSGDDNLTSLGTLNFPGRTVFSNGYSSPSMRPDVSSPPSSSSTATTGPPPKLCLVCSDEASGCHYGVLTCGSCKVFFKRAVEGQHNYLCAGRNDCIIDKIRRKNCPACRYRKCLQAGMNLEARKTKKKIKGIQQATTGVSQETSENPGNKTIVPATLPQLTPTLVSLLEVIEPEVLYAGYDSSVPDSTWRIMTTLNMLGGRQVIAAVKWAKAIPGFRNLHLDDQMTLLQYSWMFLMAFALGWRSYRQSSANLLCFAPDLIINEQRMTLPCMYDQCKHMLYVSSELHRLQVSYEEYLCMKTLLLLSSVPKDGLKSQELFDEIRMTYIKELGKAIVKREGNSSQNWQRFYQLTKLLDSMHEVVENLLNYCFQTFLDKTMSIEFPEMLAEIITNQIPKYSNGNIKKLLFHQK

CC(=O)OCC(=O)[C@@]1(O)[C@H](C)C[C@@H]2[C@H]3CCC4=CC(=O)C=C[C@]4(C)[C@]3(F)[C@@H](O)C[C@@]21C
-15.2%: max response [7, 13]
-18.5%: max response [7, 14]
inactive: outcome [1] | Potency [2] | activity change, negative = inhibition [3] -0.305% | outcome [4] | Potency [5] | outcome [6] | activity change, negative = inhibition [7] -3.21% | Potency [8] | Potency [9] | activity, negative = inhibition ([10]; parasite line A) 0.4% | activity, negative = inhibition ([10]; parasite line B) -1.7% | Potency (C2A) | Potency (CP217) | Potency (CP238) | Potency (CP250) | Potency (CP256) | Potency (FAB9) | Potency (JCK) | Potency (SC27B)

C[C@@]12C=CC(=O)C=C1CC[C@@H]1[C@@H]2[C@H](O)C[C@]2(C)[C@@H]1CC[C@]2(O)C(=O)CO
2.46%: max response [7, 13]
-3.94%: max response [7, 14]
inactive: outcome [1] | Potency [2] | activity change, negative = inhibition [3] -7.95% | outcome [4] | outcome [6] | activity change, negative = inhibition [7] -5.21% | Potency [8]

C=CC1=C(C(=O)O)N2C(=O)[C@@H](NC(=O)/C(=N\OCC(=O)O)c3csc(N)n3)[C@@H]2SC1
6.88%: max response [7, 13]
9.17%: max response [7, 14]
inactive: outcome [1] | Potency [2] | activity change, negative = inhibition [3] -1.88% | outcome [4] | Potency [5] | outcome [6] | activity change, negative = inhibition [7] 0.264% | Potency [8] | Potency [9] | activity, negative = inhibition ([10]; parasite line A) -8.61% | activity, negative = inhibition ([10]; parasite line B) -5.96% | Potency (C2A) | Potency (CP217) | Potency (CP238) | Potency (CP250) | Potency (CP256) | Potency (FAB9) | Potency (JCK) | Potency (SC27B)

CCCC[C@H](CC)CN1CN(C[C@@H](CC)CCCC)CC(C)(N)C1
0.881%: max response [7, 13]
-2.09%: max response [7, 14]
inactive: outcome [1] | Potency [2] | activity change, negative = inhibition [3] -26.2% | outcome [4] | outcome [6] | activity change, negative = inhibition [7] -1.27% | Potency [9] | activity, negative = inhibition ([10]; parasite line A) -5.01% | activity, negative = inhibition ([10]; parasite line B) 14.7% | Potency (C2A) | Potency (CP217) | Potency (CP238) | Potency (CP250) | Potency (CP256) | Potency (FAB9) | Potency (JCK) | Potency (SC27B)

O=C(O)c1cc2ccccc2c(Cc2cc3ccccc3c(C(=O)O)c2O)c1O (tested in a mixture with another compound)
-4.55%: max response [7, 14]
-8.55%: max response [7, 13]
inactive: outcome [1] | Potency [2] | activity change, negative = inhibition [3] -23% | outcome [4] | Potency [11] > 20.6 µM | Potency [12] > 20.6 µM | Potency [5] | outcome [6] | activity change, negative = inhibition [7] 1.36%
